The supplement of paper PMC8975748
Counter-ions that a name gives are not always drawn.

System: Saccharomyces cerevisiae BY4741 SeMeCo community
Assay: z-score of subpopulation abundance vs DMSO median, subpopulation auxotrophic for LM; higher = larger share of this subpopulation than in DMSO controls
Conditions: 10 µM; 24 h; SM minimal medium; subpopulation (auxotrophy): LM
Protocol: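 Fluorescent four-plasmid SeMeCo (self-establishing metabolically cooperating S. cerevisiae BY4741 community; plasmids pH-mRuby2, pL-mWasabi, pU-eCFP, pM-TagRFP657) was grown 24 h in minimal SM medium with each Selleck FDA-approved drug at 10 µM in 384-well plates. Cells were fixed and imaged by high-content confocal microscopy. For each auxotrophic subpopulation (and the prototroph), a z-score gives the deviation from the DMSO vehicle-control population median.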

In order of rising “z-score of subpopulation abundance” value:
1. Cn1cc(C2=C(c3cn(C4CCN(Cc5ccccn5)CC4)c4ccccc34)C(=O)NC2=O)c2ccccc21  -1.68
2. CC(=O)O[C@H]1C[C@@H]2CC[C@@H]3[C@H](CC[C@@]4(C)[C@H]3C[C@H]([N+]3(C)CCCCC3)[C@@H]4OC(C)=O)[C@@]2(C)C[C@@H]1[N+]1(C)CCCCC1 [Pancuronium dibromide]  -1.26
3. NCCc1c[nH]c2ccc(O)cc12 [Serotonin HCl]  -1.09
4. N[C@@H]1C[C@H]1c1ccccc1 [Tranylcypromine (2-PCPA) HCl]  -0.94
5. C[C@@H]1O[C@@H](O[C@H]2C[C@@H](O)[C@]3(CO)[C@H]4[C@H](O)C[C@]5(C)[C@@H](C6=CC(=O)OC6)CC[C@]5(O)[C@@H]4CC[C@]3(O)C2)[C@H](O)[C@H](O)[C@H]1O [Ouabain]  -0.83
6. N#Cc1nn(-c2c(Cl)cc(C(F)(F)F)cc2Cl)c(N)c1[S+]([O-])C(F)(F)F (centres undefined) [Fipronil]  -0.79
7. CCC1=C[C@H]2CN3CCc4c([nH]c5ccccc45)[C@](C(=O)OC)(C2)[C@H]13 [Catharanthine]  -0.74
8. O=C(O[C@H]1C[C@H]2CC[C@@H](C1)[N+]21CCCC1)C(O)(c1ccccc1)c1ccccc1 [Trospium chloride]  -0.54
9. CCN(C)C(=O)Oc1cccc([C@H](C)N(C)C)c1 [Rivastigmine]  -0.54
10. CN1[C@@H]2C[C@@H](OC(=O)[C@H](CO)c3ccccc3)C[C@H]1[C@@H]1O[C@@H]12 [Scopolamine HBr]  -0.51
11. CN(C)[C@@H]1C(=O)C(C(N)=O)=C(O)[C@@]2(O)C(=O)C3=C(O)c4c(O)cccc4[C@@](C)(O)[C@H]3[C@H](O)[C@@H]12 [Oxytetracycline Dihydrate]  -0.49
12. C=CN1CCCC1=O.II [Povidone iodine]  -0.46
13. CN(C)C(=O)Oc1ccc[n+](C)c1 [Pyridostigmine Bromide]  -0.35
14. CCN1CC2(OC(=O)c3ccccc3NC(C)=O)CCC(OC)C34C1C(CC23)C1(O)CC(OC)C2CC4C1(O)C2OC (centres undefined) [Lappaconitine]  -0.33
15. CC[C@@]1(O)C(=O)OCc2c1cc1n(c2=O)Cc2cc3ccccc3nc2-1 [Camptothecin]  -0.25
16. CN(C)[C@@H]1C(=O)C(C(N)=O)=C(O)[C@@]2(O)C(=O)C3=C(O)c4c(O)cccc4[C@@](C)(O)[C@H]3C[C@@H]12 [Tetracycline HCl]  -0.24
17. C=C(C)[C@H]1Cc2c(ccc3c2O[C@@H]2COc4cc(OC)c(OC)cc4[C@@H]2C3=O)O1 [Rotenone (Barbasco)]  -0.22
18. CCCN1C[C@H](CSC)C[C@@H]2c3cccc4[nH]cc(c34)C[C@H]21 [Pergolide Mesylate]  -0.22
19. COc1ccc2c(c1)[C@]13CCCC[C@@H]1[C@H](C2)N(C)CC3 [Dextromethorphan hydrobromide hydrate]  -0.18
20. CN1[C@@H]2CC[C@H]1C[C@@H](OC(=O)[C@H](CO)c1ccccc1)C2 [Hyoscyamine]  -0.17
21. O=C(O[C@H]1C[N+]2(CCCOc3ccccc3)CCC1CC2)C(O)(c1cccs1)c1cccs1 [Aclidinium Bromide]  -0.14
22. CNC1CC(N)C(O)C(OC2OC(CO)C(O)C3OC4(OC(C(N)CO)C(O)C(O)C4O)OC23)C1O (centres undefined) [Hygromycin B]  -0.12
23. CN[C@@H]1[C@@H](O)[C@@H](O[C@@H]2[C@@H](O)[C@H](O[C@H]3O[C@H](CN)CC[C@H]3N)[C@@H](N)C[C@H]2N)OC[C@]1(C)O.CN[C@@H]1[C@@H](O)[C@@H](O[C@@H]2[C@@H](O)[C@H](O[C@H]3O[C@H]([C@@H](C)N)CC[C@H]3N)[C@@H](N)C[C@H]2N)OC[C@]1(C)O.CN[C@@H]1[C@@H](O)[C@@H](O[C@@H]2[C@@H](O)[C@H](O[C@H]3O[C@H]([C@@H](C)NC)CC[C@H]3N)[C@@H](N)C[C@H]2N)OC[C@]1(C)O [Gentamicin Sulfate]  -0.12
24. CN(C)[C@@H]1C(=O)C(C(N)=O)=C(O)[C@@]2(O)C(=O)C3=C(O)c4c(O)cccc4[C@@](C)(O)[C@H]3[C@H](O)[C@@H]12 [Oxytetracycline (Terramycin)]  -0.04
25. CC(C)=CCOc1c2occc2cc2ccc(=O)oc12 [Imperatorin]  0
26. COc1ccc(C(CN(C)C)C2(O)CCCCC2)cc1 (centres undefined) [Venlafaxine HCl]  0.27
27. C#C[C@]1(O)C=C[C@H]2[C@@H]3CCC4=CC(=O)CC[C@@H]4[C@H]3CC[C@@]21CC [Gestodene]  0.29
28. C[C@H]1O[C@H](O[C@H]2[C@H](O)[C@@H](O)[C@@H](O)[C@H](O)[C@@H]2O)[C@@H](N)C[C@@H]1NC(=N)C(=O)O [Kasugamycin hydrochloride]  0.45
29. COC(=O)C1=CCCN(C)C1 [Arecoline HBr]  0.61
30. COc1cc2c(cc1OC)C1CC(=O)C(CC(C)C)CN1CC2 (centres undefined) [Tetrabenazine (Xenazine)]  0.75
31. CC(C)N(CCC(C(N)=O)(c1ccccc1)c1ccccn1)C(C)C (centres undefined) [Disopyramide]  1.31
32. NC(=O)CN1CCCC1=O [Piracetam]  1.96
33. COc1ccc2c3c([nH]c2c1)C(C)=NCC3 [Harmaline]  4.83
34. C[CH2][Hg][S]c1ccccc1C(=O)[O-].[Na+] [Thimerosal]  13.9
